Measurements published in PubChem BioAssay AID1159580 (chemical genetic matrix, 2015).
The whole screen tested about 5,500 compounds, of which about 2,000 (36%) were called active. About 18% were inconclusive and are not listed. Rule as the data show it: active = normalized growth mostly below about 0.91 (no sharp cut-off); inconclusive = no clear call, values can overlap the other calls; inactive = mostly above about 0.92. This is one part of the list.

Assay: chemical genetic growth profiling, strain panel (AID 1159580);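 also: tested at 20 µM; growth read once vehicle control cultures reached saturation at 30 °C; 1 = growth at the plate median or of vehicle wells; lower values mean less growth of the strain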
Conditions: growth OD

Measured: normalized growth

COC(=O)/C(=C1\OC(=O)C(c2ccccc2)=C1O)c1ccccc1
active: S. cerevisiae deletion strains, locus YLR113W, strain HOG1, hits give low values 0.827
inactive: S. cerevisiae deletion strains, locus YJL187C, strain SWE1, hits give low values 0.98 | S. cerevisiae deletion strains, locus YJR043C, strain POL32, hits give low values 1.02 | S. cerevisiae deletion strains, locus YJR066W, strain TOR1, hits give low values 0.902 | S. cerevisiae deletion strains, locus YKL009W, strain mrt4, hits give low values 1.01 | S. cerevisiae deletion strains, locus YKL068W, hits give low values 0.965 | S. cerevisiae deletion strains, locus YKL085W, strain MDH1 (second series), hits give low values 0.965 | S. cerevisiae deletion strains, locus YKL085W, strain MDH1, hits give low values 0.965 | S. cerevisiae deletion strains, locus YKL160W, strain elf1, hits give low values 0.969 | S. cerevisiae deletion strains, locus YKR001C, strain vps1, hits give low values 1.03 | S. cerevisiae deletion strains, locus YKR026C, strain gcn3, hits give low values 0.935 | S. cerevisiae deletion strains, locus YKR091W, strain srl3, hits give low values 0.965 | S. cerevisiae deletion strains, locus YLL001W, strain dnm1, hits give low values 0.97 | S. cerevisiae deletion strains, locus YLL026W, hits give low values 0.974 | S. cerevisiae deletion strains, locus YLL041C, strain sdh2, hits give low values 0.956 | S. cerevisiae deletion strains, locus YLR027C, strain aat2, hits give low values 0.969 | S. cerevisiae deletion strains, locus YLR039C, strain RIC1, hits give low values 1.03 | S. cerevisiae deletion strains, locus YLR058C, strain SHM2, hits give low values 1.01 | S. cerevisiae deletion strains, locus YLR102C, strain apc9, hits give low values 0.988 | S. cerevisiae deletion strains, locus YLR221C, strain rsa3, hits give low values 0.981 | S. cerevisiae deletion strains, locus YLR258W, strain gsy2, hits give low values 0.985 | S. cerevisiae deletion strains, locus YLR262C, strain YPT6 (second series), hits give low values 0.915 | S. cerevisiae deletion strains, locus YLR262C, strain YPT6, hits give low values 1 | S. cerevisiae deletion strains, locus YLR268W, strain sec22, hits give low values 1.03 | S. cerevisiae deletion strains, locus YLR320W, strain mms22, hits give low values 0.981 | S. cerevisiae deletion strains, locus YLR330W, strain CHS5, hits give low values 0.996 | S. cerevisiae deletion strains, locus YLR342W, strain FKS1 (second series), hits give low values 1 | S. cerevisiae deletion strains, locus YLR342W, strain FKS1, hits give low values 0.976 | S. cerevisiae deletion strains, locus YLR357W, strain rsc2, hits give low values 1.01 | S. cerevisiae deletion strains, locus YLR370C, strain arc18, hits give low values 0.97 | S. cerevisiae deletion strains, locus YLR371W, strain rom2, hits give low values 1 | S. cerevisiae deletion strains, locus YLR384C, strain iki3, hits give low values 0.982 | S. cerevisiae deletion strains, locus YLR418C, strain cdc73, hits give low values 0.996 | S. cerevisiae deletion strains, locus YML016C, strain PPZ1, hits give low values 1.01 | S. cerevisiae deletion strains, locus YML032C, strain rad52, hits give low values 0.987 | S. cerevisiae deletion strains, locus YML120C, strain ndi1, hits give low values 0.985 | S. cerevisiae deletion strains, locus YML124C, strain tub3, hits give low values 0.993 | S. cerevisiae deletion strains, locus YMR058W, strain fet3, hits give low values 0.981 | S. cerevisiae deletion strains, locus YMR078C, strain ctf18, hits give low values 1 | S. cerevisiae deletion strains, locus YMR125W, strain sto1, hits give low values 0.982 | S. cerevisiae deletion strains, locus YMR129W, hits give low values 0.965 | S. cerevisiae deletion strains, locus YMR205C, strain PFK2, hits give low values 0.965 | S. cerevisiae deletion strains, locus YMR223W, strain ubp8, hits give low values 0.98 | S. cerevisiae deletion strains, locus YMR231W, strain pep5, hits give low values 0.98 | S. cerevisiae deletion strains, locus YMR307W, strain GAS1, hits give low values 1.1 | S. cerevisiae deletion strains, locus YNL067W, strain RPL9B, hits give low values 1.03 | S. cerevisiae deletion strains, locus YNL071W, strain lat1, hits give low values 0.98 | S. cerevisiae deletion strains, locus YNL128W, strain TEP1, hits give low values 1.02 | S. cerevisiae deletion strains, locus YNL183C, strain NPR1, hits give low values 0.899 | S. cerevisiae deletion strains, locus YNL209W, strain ssb2, hits give low values 0.967 | S. cerevisiae deletion strains, locus YNL233W, strain BNI4, hits give low values 1.02 | S. cerevisiae deletion strains, locus YNL248C, strain rpa49, hits give low values 0.985 | S. cerevisiae deletion strains, locus YNL250W, strain rad50, hits give low values 0.998 | S. cerevisiae deletion strains, locus YNL271C, strain bni1, hits give low values 0.986 | S. cerevisiae deletion strains, locus YNL298W, strain CLA4, hits give low values 0.982 | S. cerevisiae deletion strains, locus YNL307C, strain MCK1, hits give low values 0.988 | S. cerevisiae deletion strains, locus YNL322C, strain KRE1 (second series), hits give low values 0.953 | S. cerevisiae deletion strains, locus YNR049C, strain mso1, hits give low values 0.959 | S. cerevisiae deletion strains, locus YNR052C, strain pop2, hits give low values 1.01 | S. cerevisiae deletion strains, locus YOL006C, strain TOP1, hits give low values 1.17 | S. cerevisiae deletion strains, locus YOL012C, strain htz1 0.689 | S. cerevisiae deletion strains, locus YOL147C, strain pex11, hits give low values 0.99 | S. cerevisiae deletion strains, locus YOR001W, strain rrp6, hits give low values 0.974 | S. cerevisiae deletion strains, locus YOR061W, strain CKA2, hits give low values 0.999 | S. cerevisiae deletion strains, locus YOR069W, strain VPS5, hits give low values 0.995 | S. cerevisiae deletion strains, locus YOR070C, strain gyp1, hits give low values 0.976 | S. cerevisiae deletion strains, locus YOR080W, strain dia2, hits give low values 0.982 | S. cerevisiae deletion strains, locus YOR083W, strain WHI5, hits give low values 0.968 | S. cerevisiae deletion strains, locus YOR106W, strain vam3, hits give low values 1.01 | S. cerevisiae deletion strains, locus YOR136W, strain idh2, hits give low values 1 | S. cerevisiae deletion strains, locus YOR144C, strain elg1, hits give low values 0.984 | S. cerevisiae deletion strains, locus YOR184W, strain ser1, hits give low values 1.01 | S. cerevisiae deletion strains, locus YOR231W, strain MKK1, hits give low values 0.903 | S. cerevisiae deletion strains, locus YOR265W, strain rbl2, hits give low values 0.961 | S. cerevisiae deletion strains, locus YOR270C, strain vph1, hits give low values 0.974 | S. cerevisiae deletion strains, locus YOR290C, strain snf2, hits give low values 0.948 | S. cerevisiae deletion strains, locus YOR316C, strain cot1, hits give low values 0.981 | S. cerevisiae deletion strains, locus YPL051W, strain arl3, hits give low values 0.983 | S. cerevisiae deletion strains, locus YPL055C, strain LGE1, hits give low values 1.05 | S. cerevisiae deletion strains, locus YPL078C, strain atp4, hits give low values 0.972 | S. cerevisiae deletion strains, locus YPL106C, strain sse1, hits give low values 0.966 | S. cerevisiae deletion strains, locus YPL240C, strain hsp82, hits give low values 0.956 | S. cerevisiae deletion strains, locus YPL241C, strain CIN2, hits give low values 0.989 | S. cerevisiae deletion strains, locus YPL256C, strain CLN2, hits give low values 0.865 | S. cerevisiae deletion strains, locus YPR119W, strain clb2, hits give low values 0.99 | S. cerevisiae deletion strains, locus YPR141C, strain kar3, hits give low values 0.965 | S. cerevisiae deletion strains, locus YPR163C, strain tif3, hits give low values 0.997 | S. cerevisiae deletion strains, locus YPR167C, strain met16, hits give low values 0.983 | S. cerevisiae deletion strains, strain wtn01, hits give low values 1.01 | S. cerevisiae strains, strain wild type, hits give low values 0.992
